TLR4-MyD88 BLA – inhibitors of TLR4-MyD88 association in cells, primary screen, cell-based, HeLa CL3-4, BLA complementation, FRET ratio; Toll-like receptor 4 (Homo sapiens) + Myeloid differentiation primary response protein …; HeLa CL3-4 TLR4/MyD88 BLA complementation; inhibition, % at 8.4 µM; actives 0.18% (n = 200,000); AID 861, 2007; in the data active means inhibition above about 25%;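 further: 0% = vehicle and 100% = reference inhibitor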
NOD2 RIPK2 PPI – NOD2-RIPK2 binding disruptors in cells, primary screen, fluorescence, CHO cells, BLA complementation. Receptor-interacting serine/threonine-protein kinase 2 (Homo sapiens), O43353. CCF4 ratio. inhibition, % at 4.98 µM. actives 0.38% (n = 360,000). AID 624267, 2012; in the data active means inhibition above about 21%;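 further: 0% = vehicle only and 100% = reference blocker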
Target sequence (O43353 whole entry, looked up): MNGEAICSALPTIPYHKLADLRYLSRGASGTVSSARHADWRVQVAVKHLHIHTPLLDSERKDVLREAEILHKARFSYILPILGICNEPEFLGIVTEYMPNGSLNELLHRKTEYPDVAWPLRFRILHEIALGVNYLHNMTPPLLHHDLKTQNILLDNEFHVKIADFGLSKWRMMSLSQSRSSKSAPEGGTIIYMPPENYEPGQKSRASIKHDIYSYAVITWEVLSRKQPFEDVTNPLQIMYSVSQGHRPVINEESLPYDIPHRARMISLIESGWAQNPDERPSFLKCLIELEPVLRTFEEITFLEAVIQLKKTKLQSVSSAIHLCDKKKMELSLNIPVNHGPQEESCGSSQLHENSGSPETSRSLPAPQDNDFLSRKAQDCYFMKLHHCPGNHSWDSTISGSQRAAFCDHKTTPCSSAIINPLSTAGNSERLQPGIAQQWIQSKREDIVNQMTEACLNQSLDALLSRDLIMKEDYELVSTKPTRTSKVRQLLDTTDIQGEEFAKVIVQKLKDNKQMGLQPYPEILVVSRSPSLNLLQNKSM
ANO1 activ – TMEM16A chloride channel activators or potentiators, primary screen, cell-based, HTS; HEK293 TMEM16A/YFP-H148Q/I152L, iodide quench fluorescence; hits give low values; B-score at 10 µM; Anoctamin-1 (Mus musculus), Q8BHY3; actives 0.3% (n = 340,000); AID 623877, 2012;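 active means fluorescence-ratio B-score plate-corrected deviation score at least 3 library SD below zero, with starting fluorescence score within 5 deviations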;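 further: channel opened by trigger with iodide after compound preincubation; score built on the fluorescence ratio of max minus min over baseline; more negative score means more quench and so TMEM16A activation or potentiation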
HTR2A ag – mouse Htr2a agonists via beta-arrestin recruitment, primary screen, cell-based, luminescence | actives 0.66% (n = 360,000) | CHO-K1 mHTR2A beta-arrestin complementation; percent of 30 µM serotonin response | activation, % at 7.6 µM | 5-hydroxytryptamine receptor 2A (Mus musculus), P35363;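 active means activation above a run cutoff, the mean activation of all tested compounds plus 3 SD, cut at about 14% in these data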;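 further: 0% = plate median of compound wells and 100% = 30 µM serotonin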
TMEM16A inh – TMEM16A chloride channel inhibitors, primary screen, cell-based, HTS; normalized B-score (activity score, 25-100; higher = stronger inhibition) at 10 µM; actives 1.2% (n = 310,000); HEK293 TMEM16A/YFP iodide influx fluorescence, ionomycin; Anoctamin-1 (Mus musculus), Q8BHY3;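 active means ratio plate-corrected score three or more library SD toward inhibition, starting fluorescence score within five deviations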;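 further: score derived from kinetic fluorescence span divided by baseline fluorescence per well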
TLR9-MyD88 block – inhibitors of TLR9-MyD88 association in cells, primary screen, cell-based, CHO, BLA complementation, fluorescence. inhibition, % at 4.98 µM. Toll-like receptor 9 (Homo sapiens) + Myeloid differentiation primary response protein …. CCF4 FRET ratio. actives 0.21% (n = 340,000);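 active means inhibition above the mean over all tested compounds plus 3 SD, cut at about 21% in these data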;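 further: 0% = DMSO only wells and 100% = clavulanate BLA inhibitor control wells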
An asterisk follows results filed as active; i = inactive; nt = no result shown; ! = a repeat was not active. Rows were chosen to be rich in hits. Some 2.4% of all compounds tested hit in one or more screens of this group.

SMILES	TLR4-MyD88 BLA	NOD2 RIPK2 PPI	ANO1 activ	HTR2A ag	TMEM16A inh	TLR9-MyD88 block
COc1ccc2oc(C(=O)OCC(=O)N(C)c3ccccc3)c(C)c2c1	nt	4	i	-5	i	5
CC1CCc2c(sc3ncnc(SCC(=O)N(C)C4CCS(=O)(=O)C4)c23)C1 (configuration not stated)	nt	-6	i	-2	nt	-9
CCN(CC)CC(C)(C)C(=O)/C=C/c1ccc(/C=C/C(=O)C(C)(C)CN(CC)CC)cc1	nt	84*	i	0	nt	21
CC(=O)c1ccc2c3c(cccc13)C(=O)N(c1c(C)nn(C)c1C)C2=O	13	0	i	-1	i	6
Cc1ccc(S(=O)(=O)N2CCOCC2)cc1NC(=O)COC(=O)c1ccc2c(c1)OCO2	1	-11	i	-3	i	-8
COc1ccc(CCC(=O)OCC(=O)Nc2sccc2C(N)=O)cc1	nt	-21	-5.3*	3	nt	-15
CC1(C)CC(=O)C2=C(C1)OC(N)=C(C#N)C2c1cc2c(cc1[N+](=O)[O-])OCO2 (configuration not stated)	-1	2	-5*	-6	i	7
O=C(OC1CCOC1=O)c1cncc(Br)c1 (configuration not stated)	-13	-9	i	0	i	-2
Cn1c(=O)n(C)c2cc(NS(=O)(=O)c3ccc(C(C)(C)C)cc3)ccc21	-13	8	i	-1	25*	-5
CSc1cccc(NC(=O)c2ccc(CN3CCc4ccccc4C3)cc2)c1	nt	-5	i	-12	100*	-2
CCCNC(=O)NC(=O)CSc1nc2cc(C(=O)OC)ccc2c(=O)n1-c1ccccc1	19	5	i	1	i	3
CCOC(=O)c1ccccc1N1C(=O)CSC1=S	-10	-10	i	-1	i	4
CN1CCN(C2=C(Cl)C(=O)N(c3ccc(Cl)cc3)C2=O)CC1	-16	0	i	16*	i	-2
Cc1ccc(C2Nc3ccccc3NC3=C2C(=O)CC(C)(C)C3)c(O)c1 (configuration not stated)	nt	0	i	0	i	-1
Cc1ccc(S(=O)(=O)CCc2nc3ccccc3s2)cc1	-2	-3	i	-1	i	-1
c1ccc2c(c1)CCN(c1ncnc3c1[nH]c1ccccc13)C2	nt	3	i	1	100*	-6
Cc1ccc(S(=O)(=O)N2CCOCC2)cc1C(=O)N1C(=O)c2cccc(N)c2C1=O	-8	10	i	6	i	-1
O=C(O)/C=C\C(=O)Nc1ccc(N2CCN(c3ccc(Cl)cc3)CC2)cc1	-5	2	i	7	i	-9
CC(=O)Nc1ccc(NC(=O)c2ccc(CN3CCc4ccccc4C3)cc2)cc1	nt	16	i	2	i	6
Cc1c(CN2CCCCC2)c(O)n(CCCO)c(=O)c1C#N	2	-20	i	0	i	-12
CCN(Cc1ccccc1)c1ccc(/C=N/N=C(N)N)cc1	-14	5	i	-6	100*	4
O=C(CN1CCCCC1)NC(=O)NC1CCCC1	-18	2	i	-1	i	-5
Cc1ccc(S(=O)(=O)N2[C@@H](c3ccc(Cl)cc3)C(C(=O)O)=CC[C@H]2c2ccc(C(C)C)cc2)cc1	nt	-8	i	6	100*	-6
O=C(COC(=O)c1ccccn1)Nc1ccc(S(=O)(=O)N2CCOCC2)cc1	4	-9	i	3	25*	-1
CC1N(O)C(c2ccc(Cl)cc2Cl)N(O)C1(C)C (configuration not stated)	8	-2	i	4	i	7
CCOC(=O)N1CCN(C(=O)COc2cc(=O)n(C)c3ccccc23)CC1	-9	-6	i	-2	25*	5

Screens as filed in PubChem BioAssay.
